Laboratory results as given in PubChem BioAssay AID463215 (Sanford-Burnham Center for Chemical Genomics, 2010).
The whole screen tested about 4,600 compounds, of which about 2,900 (63%) were called active.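 How the source made its calls: active means inhibition of yeast growth at or above a set limit in either of two replicates at 10 µM; inactive means the rest.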 So high a share suggests a set chosen from earlier hits. A selection follows.

experiment: TIM10 isogenic control strain growth inhibition – single concentration, luminescence, S. cerevisiae, counter-screen for tim10-1 synthetic lethality project, confirmation (AID 463215); conditions: BacTiter-Glo luminescence, 24 h, at 10 µM, hits give high values;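 further: isogenic wild-type TIM10 control yeast grown in succinate dextrose medium; this counterscreen used the strain with wild-type TIM10; 0% = yeast with DMSO and 100% = medium wells lacking yeast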

Compound	inhibition
FC(F)(F)c1cnc(Oc2ccccc2-c2nnc(-c3ccc(Cl)cc3)o2)c(Cl)c1	5.25% (inactive)
OC(CNCC1CCCO1)Cn1c2ccc(Br)cc2c2cc(Br)ccc21 (stereo not given)	51.4% (active)
CC1CC(=S)Nc2ccccc2N1Cc1ccccc1 (stereo not given)	-14.8% (inactive)
Cc1[nH]c(=O)c(C(=O)/C=C/c2ccccc2)c2c1CCCC2	38.8% (active)
Cc1[nH]n(C(N)=S)c(=O)c1N=Nc1ccc(Cl)cc1Cl	51.7% (active)
CCN1/C(=C\c2ccc3ccccc3[n+]2CC)Sc2cc(C)ccc21	78.1% (active)
CC(C)(CCl)C(=O)Nc1ccc(Sc2ccc(F)cc2)cc1	41% (active)
COc1ccc(NC(=S)NCC2CCN(c3ccc(OC)cc3)C2)cc1 (stereo not given)	-5.6% (inactive)
CCN(CC)c1ccc(/C=N/NC(=O)c2cnccn2)c(O)c1	41.4% (active)
COc1ccc(C(=O)O/N=C(\N)Cc2ccc(Cl)cc2Cl)cc1OC	86.7% (active)
CCOc1ccccc1/C=c1\sc2nc(-c3ccco3)nn2c1=O	48.9% (active)
COc1ccc(N2C(=O)CC(Sc3n[nH]c(-c4ccc(C)cc4)n3)C2=O)cc1 (stereo not given)	13.8% (inactive)
Cc1[nH]c2ccccc2c1C(=O)COC(=O)c1c(-c2ccccc2)noc1C	36.8% (active)
COc1cccc(CNc2nc(C(F)(F)F)nc3ccccc23)c1	27.1% (inactive)
O=C(Oc1c(-c2ccco2)oc2ccccc2c1=O)c1cccnc1	48% (active)
Cc1nn2c(c1-c1ccccc1)N=C(c1ccco1)CC2c1ccccc1 (stereo not given)	-19.4% (inactive)
O=C(NCCN1C(=O)S/C(=C\c2cccnc2)C1=O)c1cccc(OC(F)F)c1	-9.15% (inactive)
O=C1C=CC(=O)N1c1ccc(N2CCCCC2)cc1	85.4% (active)
CCc1ccc2c(c1)C1(NN=C(c3ccccc3)S1)C(=O)N2 (stereo not given)	43.3% (active)
c1ccc(-c2nc(NCc3ccco3)c3ccccc3n2)cc1	34% (active)
FC(F)(F)c1cccc(NC(=S)Nc2cccc(Cl)c2)c1	26.8% (inactive)
Cc1ccoc1C(=O)Nc1cccc(Oc2ccccc2)c1	61% (active)
O=Cc1c(N2CCN(c3cccc(Cl)c3)CC2)nc2ccccn2c1=O	17.8% (inactive)
O=[N+]([O-])c1ccc(C=Nc2ccc(Cl)cc2Cl)s1	44.1% (active)
N/C(Cc1ccc([N+](=O)[O-])cc1)=N\OC(=O)COc1ccc2ccccc2c1	51% (active)

Compound	inhibition
Cc1cc(Nc2ccccc2)n(C(=O)c2ccc(N)cc2)n1	57.5% (active)
O=C(COC(=O)c1ccc([N+](=O)[O-])o1)NC12CC3CC(CC(C3)C1)C2	44.8% (active)
Nc1cccc(-c2cc(-c3ccccc3)nc(-c3cccc(N)c3)n2)c1	36.6% (active)
Cc1ccccc1NCC(=O)N/N=C\c1ccc([N+](=O)[O-])s1	37.2% (active)
O=C(N/N=C/c1c[nH]c2ccccc12)c1cc2ccccc2o1	22.9% (inactive)
CCc1ccc(OCC(=O)NCC(c2ccc(Cl)cc2)N2CCCCC2)cc1 (stereo not given)	44% (active)
CCc1cccc(CC)c1NC(=S)NCc1ccc2[nH]c(C)cc2c1	52.9% (active)
Cc1ccc(C(=O)COc2cccc(NC(=O)c3ccco3)c2)cc1	53.1% (active)
Cc1cc(C)cc(NC(=S)NCCc2c[nH]c3ccccc23)c1	-10.2% (inactive)
COc1ccc(C(=O)COC(=O)c2ccc([N+](=O)[O-])s2)cc1OC	81.8% (active)
CCOC(=O)C1=C(C)N=c2s/c(=C\C(=O)OC)c(=O)n2C1c1ccc(OC)cc1 (stereo not given)	53.6% (active)
CC1(C)CCSC(/C=C/c2ccccc2)=N1	56.7% (active)
Nc1ccccc1SC(C[N+](=O)[O-])c1ccccc1 (stereo not given)	53.5% (active)
Oc1c(Cl)cc(Cl)c(Cl)c1Cc1c(O)c(Cl)cc(Cl)c1Cl	89.8% (active)
Fc1cccc(Cl)c1CSc1ccc(-c2ccco2)nn1	35.9% (active)
CCC(C)(C)n1nnnc1CN1CCN(c2nc3ccc(C)cc3cc2C#N)CC1	24.8% (inactive)
Fc1ccccc1/C=C1\CCCC2=C1Nc1ncnn1C2c1ccccc1F (stereo not given)	26.4% (inactive)
O=C(Nc1ccc2oc(-c3ccccc3F)nc2c1)c1ccco1	62.4% (active)
c1ccc(-c2nnc3n2NC(c2ccc4c(c2)OCO4)S3)cc1 (stereo not given)	59.1% (active)
C=CS(=O)c1sc(Cl)c(N2CCOCC2)c1[N+](=O)[O-] (stereo not given)	87.5% (active)
N#C/C(=C\c1ccccc1C(F)(F)F)C(=O)Nc1ccccc1F	46.9% (active)
Cc1nn(Cc2ccc(Cl)c(Cl)c2)c(C)c1NC(=O)c1cc(C2CC2)on1	33.2% (active)
COc1ccc(CS(=O)/C(Cl)=C(/Cl)C(=O)Nc2ccc(OC)nc2)cc1 (stereo not given)	78.3% (active)
COc1ccc(Nc2cc(C)nc(-n3nc(C)cc3C)n2)cc1	34.1% (active)
COc1ccc(Oc2cn[nH]c2-c2ccc(OC)cc2O)cc1	31% (active)

Compound	inhibition
S=C(NCCCc1ccccc1)Nc1ccc(Br)cc1	31.7% (inactive)
Cc1onc(NC(=O)c2ccc([N+](=O)[O-])o2)c1Br	53.8% (active)
Cc1nc2sc(C(=O)c3ccccc3)c(N)c2c2c1CCCC2	23% (inactive)
O=c1nc2s/c(=C\c3ccco3)c(=O)n2nc1Cc1ccccc1	56.5% (active)
CC(C)(C)C(=O)c1cnc(Nc2ccccc2)s1	21.1% (inactive)
CS(=O)(=O)c1sc2nc(-c3ccccc3)cc(-c3ccccc3)c2c1N	-14.8% (inactive)
COc1ccc(/C(N)=N/OC(=O)CCCc2ccccc2)cc1	39.8% (active)
O=C(NNc1c2ccccc2nc2ccccc12)c1cc2ccccc2cc1O	-21.2% (inactive)
CCCCNC(=S)N/N=C1\CCCCc2ccccc21	34.3% (active)
O=C(CSc1cccc[n+]1[O-])c1ccc(-c2ccccc2)cc1	44.2% (active)
Cc1cc(C)nc(S/C=C/C(=O)c2ccccc2)n1	60.8% (active)
CCN(CC)CCN(C(=O)c1ccc(S(=O)(=O)N2CCOCC2)cc1)c1nc2cc3c(cc2s1)OCCO3	28.1% (inactive)
C/C(=N/NC(=S)Nc1ccccc1)c1ccc2c(c1)OCO2	38.8% (active)
Cc1cc(C)n(CC(O)CN(c2ccccc2)S(=O)(=O)c2ccc3ccccc3c2)n1 (stereo not given)	2.2% (inactive)
COc1cc(NC(=O)c2cccs2)ccc1NC(=O)c1ccccc1Cl	5.7% (inactive)
O=C(O)CCCC(=O)Nc1ccccc1-n1ccnc1	-10.4% (inactive)
COc1ccc(Cn2c(-c3ccc(Cl)cc3)c[n+]3ccccc23)cc1	34.7% (active)
Fc1ccc(-n2c(Cc3ccccc3)nnc2SCc2nc(-c3ccc(Cl)cc3)no2)cc1	37.8% (active)
O=C(Nc1ccc(C(F)(F)F)cc1)c1cccc(-n2cnnn2)c1	23.1% (inactive)
O=C(/C=C/c1ccc(Cl)c([N+](=O)[O-])c1)c1cccnc1	81.2% (active)
Cc1cc(C)n(-c2nc(SCC(=O)N3CCCC3)c3c4c(sc3n2)CCCC4)n1	23.4% (inactive)
CC(NC(=S)Nc1ccccc1)C1COc2ccccc2O1 (stereo not given)	40.3% (active)
O=C(ON=C1CCN(S(=O)(=O)c2ccccc2)CC1)c1ccc(Cl)cc1	62.2% (active)
CC[C@@H]1Cc2cc(O)ccc2C2=C1c1ccc(O)cc1C[C@H]2CC	66.3% (active)
Oc1ccc(/C=N/N(Cc2ccccc2)c2ccccc2)cc1	28.2% (inactive)

Compound	inhibition
Cn1c(-c2sccc2OCc2cccc(C(F)(F)F)c2)n[nH]c1=S	34.8% (active)
O=C1c2ccccc2C(=O)N1CC1c2ccccc2CCN1S(=O)(=O)c1ccccc1 (stereo not given)	22.5% (inactive)
CN(C)CCCN(C(=O)c1ccc(S(=O)(=O)N2CCCc3ccccc32)cc1)c1nc2ccc(F)cc2s1	41.4% (active)
C[C@@H]1C(c2ccc(F)cc2)=NN(c2ccc(Br)cc2)[C@H]1C(=O)N1CCOC1=O	52.1% (active)
COc1ccc(C(=O)Nc2ccccc2C(=O)N/N=C/c2ccc(O)c(OC)c2)cc1	93.3% (active)
O=C(Nc1ccc(Cl)c(Cl)c1)N1CC=C(c2ccccc2)CC1	33.3% (active)
NS(=O)(=O)c1ccc(NC(=S)Nc2ccc(Br)c(Cl)c2)cc1	16.9% (inactive)
COC(C/C=C/C(=O)[C@@H](C)OCc1ccccc1)OC	39.4% (active)
Cc1cccc(N=Nc2c(O)[nH]c3ccc(F)cc23)c1	40.8% (active)
C=CCNC(=O)c1ccc2c3n(nc2c1)-c1ccc(C)cc1CO3	45.5% (active)
CN1CCN(c2ccccc2NC(=O)COc2ccc(C3CCCCC3)cc2)CC1	30.4% (active)
O=C(Oc1ccc([N+](=O)[O-])cc1)c1ccc2ccccc2n1	33.2% (active)
CNC(=O)/C(C#N)=C/c1c(F)cccc1Cl	40.6% (active)
O=C(Nc1nc(-c2ccco2)c(-c2ccco2)s1)c1ccco1	39.9% (active)
O=C1Oc2ccccc2C(=O)/C1=C/c1ccccc1O	57.5% (active)
Cc1cccc(C2=N/C(=C/c3cccs3)C(=O)O2)c1	22% (inactive)
C[C@@H](NC(=O)OC(C)(C)C)c1nnc(S(=O)(=O)Cc2ccccc2)o1	43.6% (active)
CC(=O)Cc1nsc(NC(=O)c2ccc(Cl)cc2Cl)n1	17.2% (inactive)
O=C(Oc1ccc(F)cc1)N1CCOCC1	-0.9% (inactive)
COc1cc(/C=N/NC(=O)c2ccccc2)ccc1OS(=O)(=O)c1ccccc1	17.2% (inactive)
Cc1cccc(NC(=S)NCc2ccc3[nH]c4c(c3c2)CCCC4)c1	34.5% (active)
O=C(CN1CCN(S(=O)(=O)c2ccc3ccccc3c2)CC1)NC(=O)NC1CCCCC1	23.4% (inactive)
COC(=O)c1c(NC(=O)CSc2nncs2)sc2c1CCCCC2	25.7% (inactive)
Cc1ccc(-c2ccc(/C=C(\C#N)C(N)=S)o2)c([N+](=O)[O-])c1	54.1% (active)
CCc1cc(C(N)=O)c(NC(=O)c2ccc(OC)cc2)s1	59.7% (active)
